Molecules are shown by their SMILES. Several values for one entry are separate records, joined by “and”; a condition that tells them apart may be missing. Equal entries are not always repeated. Inconclusive results are not listed. The source holds several records for some structures; these can differ, active in one and inactive in another. Activity calls are given as the source filed them. The call rests on the fitted dose curve; in most records, active means well fitted curve in the direction sought with a large enough effect in the repeat runs; inconclusive means weak or mixed curves; inactive means no such curve, though single readings can be large; an effect the other way counts as inactive or inconclusive.

The nature of experiment [1]: qHTS RealTime-Glo MT Cell Viability Assay in HEK293 cells - 16 hour (AID 1224872). Further: nearly all actives have a fitted effect of over 50% in size. Further: potency means the concentration at half of the fitted maximal effect. In outline:
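Viability tracked continuously by luminescence as live cells reduce a prosubstrate for NanoLuc; HEK293 cells preincubated 5 h, compound-treated at 37 C, and read at 0, 8, 16, 24, 32 and 40 h.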

Experiment [2] in a line: qHTS RealTime-Glo MT Cell Viability Assay in HepG2 cells - 8 hour (AID 1224873). Further: nearly all actives have a fitted effect of over 55% in size. Further: potency means the concentration at half of the fitted maximal effect. In outline:
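Real-time viability: cells seeded at 600 per well together with NanoLuc and cell-permeant prosubstrate, compounds added after 5 h incubation. Luminescence tracked at 0, 8, 16, 24, 32 and 40 h of exposure.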
On the technique in general: qHTS replaces the single test concentration by a dilution series.

Experiment [3] is described as follows: qHTS RealTime-Glo MT Cell Viability Assay in HEK293 cells - 40 hour (AID 1224874). Further: nearly all actives have a fitted effect of over 50% in size. Further: potency means the concentration at half of the fitted maximal effect. The following applies: RealTime-Glo luminescence; max response: stronger effect = lower value. In outline: (§1)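 Kinetic, non-lysing viability readout. Seed HEK293 (600/well) with reagent, incubate 5 h at 37 C/5% CO2, pin 23 nL compound in DMSO, incubate at 37 C, read luminescence at 0, 8, 16, 24, 32, 40 h.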

A short description of experiment [4]: A CellTox Green Cytotoxicity Assay to monitor cytotoxicity in HEK293 cells - 24 hour (AID 1224875). Further: nearly all actives have a fitted effect of over 45% in size. Further: potency means the concentration at half of the fitted maximal effect. In outline:
(§2)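 Real-time, in one plate: 600 HEK293 cells/well with dead-cell DNA dye, pinned compound after 5 h, 37 C incubation over 40 h; viable cells give no appreciable fluorescence.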

A short description of experiment [5]: A CellTox Green Cytotoxicity Assay to monitor cytotoxicity in HepG2 cells - 16 hour (AID 1224876). Further: nearly all actives have a fitted effect of over 45% in size. Further: potency means the concentration at half of the fitted maximal effect. In outline: (§3)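 Cytotoxicity was tracked as dead-cell DNA fluorescence in HepG2 cells treated with test compounds at 37 C; each time-point value comes from one kinetic series spanning 0, 8, 16, 24, 32 and 40 h.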
A short description of experiment [6]: qHTS RealTime-Glo MT Cell Viability Assay in HepG2 cells - 32 hour (AID 1224877). Further: nearly all actives have a fitted effect of over 55% in size. Further: potency means the concentration at half of the fitted maximal effect. In outline:
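Viability was tracked continuously by NanoLuc luminescence from prosubstrate reduced by living HepG2 cells, at successive time points over 40 h of compound exposure. Cells with reagent were preincubated 5 h at 37 °C before compound addition.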

Experiment [7] is described as follows: A CellTox Green Cytotoxicity Assay to monitor cytotoxicity in HepG2 cells - 24 hour (AID 1224878). Further: nearly all actives have a fitted effect of over 45% in size. Further: potency means the concentration at half of the fitted maximal effect. In outline: as §3
The nature of experiment [8]: A CellTox Green Cytotoxicity Assay to monitor cytotoxicity in HepG2 cells - 40 hour (AID 1224879). Further: nearly all actives have a fitted effect of over 40% in size. Further: potency means the concentration at half of the fitted maximal effect. In outline: as §3
The nature of experiment [9]: qHTS RealTime-Glo MT Cell Viability Assay in HEK293 cells - 0 hour (AID 1224880). Further: top concentration of the series differs between compounds; nearly all actives have a fitted effect of over 45% in size. In outline:
as §1

A short description of experiment [10]: A CellTox Green Cytotoxicity Assay to monitor cytotoxicity in HEK293 cells - 32 hour (AID 1224881). Further: nearly all actives have a fitted effect of over 40% in size. Further: potency means the concentration at half of the fitted maximal effect. In outline: as §2
On the % scale 0 is the no-effect control and ±100 the full control effect.

`CCCCCCCC(OC)OC`: the Potency result in [1], in [2], in experiment [4], in experiment [5], in experiment [6] and in experiment [7] was “inactive” each time. In addition, the Potency result in experiment [8], in experiment [9] and in [10] was “inactive” in each case. In [3], the max response is 5.48% (inactive).
Regarding `O[C@@H](c1cc(C(F)(F)F)nc2c(C(F)(F)F)cccc12)[C@H]1CCCCN1`, the Potency is 7.56 µM (active) in experiment [1]; 23.9 µM (active) in [2]; 8.49 µM (active) in experiment [3]; 26.8 µM (active) in [4]; 23.9 µM (active) in experiment [5]; 13.4 µM (active) in [6]. Further, the Potency in experiment [7] was 21.3 µM (active); in experiment [8], 15.1 µM (active); in experiment [10], 23.9 µM (active). In experiment [9], the Potency entry was “inactive”.
Regarding `O=C1OC(=O)c2cccc3cccc1c23`, the Potency result in [1], in experiment [2], in experiment [4], in experiment [5], in [6] and in [7] was “inactive” throughout. The Potency result in experiment [8], in [9] and in experiment [10] was “inactive” in each case. In addition, in experiment [3], the max response was -9.96% (inactive).
`O=Cc1ccc(F)cc1`: the Potency entry in experiment [1], in experiment [2], in experiment [4], in experiment [5], in [6] and in experiment [7] was “inactive” each time. Further, the Potency entry in experiment [8], in experiment [9] and in [10] was “inactive” each time. The max response in experiment [3] was 3.4% (inactive).
For the compound `COc1cccc(OC)c1O`, the Potency result in experiment [1], in [2], in experiment [4], in experiment [5], in experiment [6] and in [7] was “inactive” each time. The Potency result in experiment [8], in experiment [9] and in experiment [10] was “inactive” each time. Further, the max response in experiment [3] is 8.86% (inactive).
On to `CC1CCCNC1` (configuration not stated), for which the Potency entry in experiment [1], in experiment [2], in [4], in [5], in experiment [6] and in [7] was “inactive” each time. The Potency result in experiment [8], in [9] and in experiment [10] was “inactive” each time. The max response in experiment [3] is -11.1% (inactive).
For `CC(=O)C=O`, the Potency entry in experiment [1], in experiment [2], in [4], in [5], in [6] and in experiment [7] was “inactive” each time. Further, the Potency result in experiment [8], in [9] and in experiment [10] was “inactive” in each case. For the same compound, in experiment [3], the max response was 3.76% (inactive).
`CCNc1nc(NC(C)CC)nc(OC)n1` (configuration not stated): the Potency result in [1], in experiment [2], in experiment [4], in experiment [5], in [6] and in experiment [7] was “inactive” in each case. Moreover, the Potency result in experiment [8], in [9] and in experiment [10] was “inactive” in each case. The max response in [3] is -18.1% (inactive).
Regarding `COC(=O)[C@]1(C)CCC[C@@]2(C)[C@H]1CC=C1C=C(C(C)C)CC[C@@H]12`, the Potency entry in [1], in experiment [2], in [6] and in experiment [9] was “inactive” in each case. For the same compound, in experiment [3], the max response was -2.95% (inactive). The Potency in experiment [4] was 38.9 µM (active); in experiment [5], 24.5 µM (active); in experiment [7] it was 24.5 µM (active); in [8] it was 24.5 µM (active); in experiment [10], 38.9 µM (active).
In the case of `CCCCC(CC)COC(=O)c1ccc(O)cc1` (configuration not stated), the Potency in experiment [1] was 54.7 µM (active); in experiment [3], 48.8 µM (active); in experiment [4], 43.5 µM (active) and 21.9 µM (active); in experiment [5], “inactive and 30.9 µM (active)”; in [7], 34.7 µM (active); in [8] it was 34.7 µM (active). The Potency in experiment [10] was 43.5 µM (active) and 21.9 µM (active). Further, the Potency result in experiment [2], in [6] and in [9] was “inactive” throughout.
Turning to `CC(COC(=O)c1ccccc1)OC(=O)c1ccccc1` (configuration not stated), the Potency entry in experiment [1], in [2], in [4], in experiment [5], in experiment [6] and in experiment [7] was “inactive” each time. Moreover, the Potency entry in experiment [8], in experiment [9] and in [10] was “inactive” throughout. In experiment [3], the max response is -5.23% (inactive).
On to `O=C(O)Cc1ccc(OCCNC[C@H](O)c2ccccc2)cc1`, for which the Potency entry in experiment [1], in experiment [2], in [4], in experiment [5], in experiment [6] and in experiment [7] was “inactive” in each case. In addition, the Potency entry in experiment [8], in [9] and in experiment [10] was “inactive” each time. The max response in experiment [3] was 6.67% (inactive).
Consider `O=C1OC(=O)c2ccc3c4c(ccc1c24)C(=O)OC3=O`, for which the Potency entry in experiment [1], in experiment [2], in experiment [4], in experiment [5], in [6] and in experiment [7] was “inactive” in each case. Also, the Potency result in experiment [8], in experiment [9] and in experiment [10] was “inactive” in each case. Further, the max response in experiment [3] is 0.327% (inactive).
Take `CCN(CC)c1cccc(C)c1`: the Potency result in experiment [1], in experiment [2], in experiment [4], in experiment [5], in experiment [6] and in [7] was “inactive” each time. For the same compound, the Potency entry in [8], in experiment [9] and in experiment [10] was “inactive” throughout. Moreover, in experiment [3], the max response was -4.54% (inactive).
As for `CCCCCCCC/C=C\CCCCCCCC(=O)NCc1ccc(O)c(OC)c1`, the figures for the Potency in [1] and in experiment [3] were 1.69 µM (active) and 4.25 µM (active), respectively. In addition, the Potency entry in [2], in experiment [4], in experiment [5], in experiment [6], in experiment [7] and in experiment [8] was “inactive” in each case. For the same compound, the Potency result in [9] and in experiment [10] was “inactive” each time.
As to `CO[Si](CCC1CCC2OC2C1)(OC)OC` (configuration not stated), the Potency result in experiment [1], in experiment [2], in experiment [4], in experiment [5], in experiment [6] and in experiment [7] was “inactive” in each case. Further, the Potency entry in experiment [8], in experiment [9] and in experiment [10] was “inactive” each time. For the same compound, the max response in [3] was 8.81% (inactive).
With `SCCCCCCCCS`, the Potency entry in [1], in [2], in experiment [4], in experiment [6], in [9] and in experiment [10] was “inactive” in each case. For the same compound, the max response in experiment [3] is 9.16% (inactive). Further, the Potency in experiment [5] and in experiment [8] was 19.5 µM (active) each time.
For `O=CC1CC1`, the Potency result in experiment [1], in experiment [2], in [4], in [5], in experiment [7] and in [8] was “inactive” throughout. In addition, the Potency entry in [9] and in [10] was “inactive” each time. Also, in experiment [3], the max response is 12% (inactive).
`O=C1c2c(O)ccc(O)c2C(=O)c2c(NCCNCCO)ccc(NCCNCCO)c21`: the results for the Potency in [1], in experiment [3] and in [6] were 0.848 µM (active), 0.019 µM (active) and 8.49 µM (active), respectively. Further, the Potency entry in [2], in [4], in [5], in experiment [8], in experiment [9] and in experiment [10] was “inactive” throughout.
